Drawing on PubChem BioAssay (NCATS), this text covers outcome and AC50 for 23 compounds.

Active and inactive are the calls of the source. Calls come from the whole dose curve.

The conditions of the assay: Ebola virus entry cell assay, ratio channel.
Take `CN1CCN(C2=Nc3ccccc3Oc3ccc(Cl)cc32)CC1`: the result was inactive. For `O=c1[nH]cc(F)c(=O)[nH]1`, the outcome was inactive.

For the compound `CCc1nn(CCCN2CCN(c3cccc(Cl)c3)CC2)c(=O)n1CCOc1ccccc1`, the AC50 (commonly the concentration giving half of the maximal activity seen) is 22.4 µM (active).

`CC[C@]1(O)C[C@H]2CN(CCc3c([nH]c4ccccc34)[C@@](C(=O)OC)(c3cc4c(cc3OC)N(C=O)[C@H]3[C@@](O)(C(=O)OC)[C@H](OC(C)=O)[C@]5(CC)C=CCN6CC[C@]43[C@@H]65)C2)C1`: the AC50 was 0.112 µM (active). In the case of `COc1ccccc1OCCNCC(O)COc1cccc2[nH]c3ccccc3c12` (stereo not drawn), the AC50 was 10 µM (active). Regarding `COCCCC/C(=N\OCCN)c1ccc(C(F)(F)F)cc1`, the result was inactive.

Regarding `CC(C)(O)c1ccccc1CC[C@@H](SCC1(CC(=O)O)CC1)c1cccc(/C=C/c2ccc3ccc(Cl)cc3n2)c1`, the outcome was inactive. As for `CC1(C)S[C@@H]2[C@H](NC(=O)Cc3ccccc3)C(=O)N2[C@H]1C(=O)O` (tested in a mixture with another compound), the result was inactive. `O=C(O)C1(C(=O)O)CCC1.[NH2-].[NH2-].[Pt+2]`: the result was inactive. With `CCCSc1ccc2nc(NC(=O)OC)[nH]c2c1`, the AC50 was 8.91 µM (active). With `CN(C)CC[C@@H](c1ccc(Br)cc1)c1ccccn1`, the outcome was inactive. Regarding `CCN(CC)CCCC(C)Nc1ccnc2cc(Cl)ccc12` (stereo not drawn), the AC50 was 2.82 µM (active). `CC(=O)N(O)CCCCCNC(=O)CCC(=O)N(O)CCCCCNC(=O)CCC(=O)N(O)CCCCCN`: the outcome was inactive. Take `CNS(=O)(=O)CCc1ccc2[nH]cc(C3CCN(C)CC3)c2c1`: the result was inactive. On to `C[C@H]1c2cccc(O)c2C(O)=C2C(=O)[C@]3(O)C(O)=C(C(N)=O)C(=O)[C@@H](N(C)C)[C@@H]3[C@@H](O)[C@@H]21`, for which the outcome was inactive.

For `NCCCC(O)(P(=O)(O)O)P(=O)(O)O`, the AC50 was 3.98 µM (active). As for `CCC(=O)C(CC(C)N(C)C)(c1ccccc1)c1ccccc1` (stereo not drawn), the concentration at half-maximal activity (AC50) was 15.8 µM (active). For the compound `C[C@H]1O[C@H](O[C@H]2[C@H](O)[C@@H](O)[C@@H](O[C@H]3[C@H](O)[C@@H](O)[C@H](O)O[C@@H]3CO)O[C@@H]2CO)[C@H](O)[C@@H](O)[C@@H]1N[C@H]1C=C(CO)[C@@H](O)[C@H](O)[C@H]1O`, the result was inactive. Consider `C[n+]1ccccc1/C=N/O`, for which the result was inactive.

As for `COc1ccccc1Oc1c(NS(=O)(=O)c2ccc(C(C)(C)C)cc2)nc(-c2ncccn2)nc1OCCO`, the result was inactive.

`NS(=O)(=O)c1cc2c(cc1Cl)NC=NS2(=O)=O`: the outcome was inactive. Still for that read-out and setting: with `CC(C)(C)NC(=O)[C@H]1CC[C@H]2[C@@H]3CC[C@H]4NC(=O)C=C[C@]4(C)[C@H]3CC[C@]12C` the entry was “inactive”. In the case of `CC(=O)OCC(CCn1cnc2cnc(N)nc21)COC(C)=O`, the result was inactive.
